Source: PubChem BioAssay (NCATS)
Results filed as inconclusive are left out. A number with no mark means an inactive call. The source made the active and inactive calls. Calls come from the whole dose curve; as a rule, active = well fitted cell-killing curve with a large enough effect; inconclusive = small, poorly fitted or top-dose-only effect, or effect the other way; inactive = no such curve, though single readings can be large or run the other way.

test: Quantitative High-Throughput drug screen in 47 multiple myeloma cell lines against the NCATS MIPE library collection: OCIMY7_PLB cell viability assay (AID 1918987); details: OCI-MY7 myeloma viability, CellTiter-Glo ATP, 48 h; series mostly up to 45.8 µM; viability (% of DMSO): at the top concentration; note: nearly all actives have a fitted effect of over 65% in size
Source text: PI: Beverly A. Mock Ph.D.
Laboratory of Cancer Biology and Genetics,
Center for Cancer Research, National Cancer Institute,
National Institute of Health, Bethesda, Maryland
Drug resistance and disease progression are common in multiple myeloma (MM) patients, underscoring the need for new therapeutic combinations. […] We hypothesized that effective combinations would reduce MYC expression and enhance p16 activity. […] These preclinical data identify potentially useful drug combinations for evaluation in drug-resistant MM and reveal potential mechanisms of combined drug sensitivity.
Described herein is the primary MIPE qHTS used to cherrypick compounds. Validated compounds were then further tested for potential synergistic activiy.
[1] Peat TJ, Gaikwad SM, Dubois W, Gyabaah-Kessie N, Zhang S, Gorjifard S, Phyo Z, Andres M, Hughitt VK, Simpson RM, Miller MA, Girvin AT, Taylor A, Williams D, D'Antonio N, Zhang Y, Rajagopalan A, Flietner E, Wilson K, Zhang X, Shinn P, Klumpp-Thomas C, McKnight C, Itkin Z, Chen L, Kazandijian D, Zhang J, Michalowski AM, Simmons JK, Keats J, Thomas CJ, Mock BA. Drug combinations identified by high-throughput screening promote cell cycle transition and upregulate Smad pathways in myeloma. Cancer Lett. 2023 Aug 1;568:216284. doi: 10.1016/j.canlet.2023.216284. Epub 2023 Jun 24. PMID: 37356470; PMCID: PMC10408729.
SEQUENCE No. (e.g., 1, 2, 3, etc.); […] (e.g., Cells, Incubation, Reagent, etc.); VALUE and DESCRIPTION.
1; Cells; 5 uL; white, solid bottom 1536-well Greiner assay plate.
2; Compounds; 23 nL; Kalypsis pin tool (Wako USA) equipped with a 1536-well pin head to transfer to the assay plates.
3; Incubation; 48 hours; 37C incubation.
4; Reagent;5uL; CellTiter Glo (Promega).
5; Detector; 425V; Luminescence; Viewlux PerkinElmer.
NOTES (numbers refer to Sequence numbers above)
1. The cell-based screening methods employed in this study were like those previously published. Briefly, the corresponding myeloma cell lines were screened in 1,536-well plates with 500 cells, 5-uL per well for inhibition of cell viability (assessed by measuring ATP levels with CellTiterGlo).
2. NCATS MIPE 4.0 library of approved and investigational drugs were added using the Kalypsis pin tool. Wells treated with DMSO only for 100% viability and media only for 0% viability were used as controls.
3. The assay plates were covered and incubated for 48 hours in a 37C, 5% CO2 incubator with controlled humidity.
4. After 48 hours, CellTilter-GloTM luminescent substrate mix (Promega) reagent was added to the assay plate and plates we incubated for 5 min at room temperature.
5. Signal was measured as median relative luminescence units on a ViewLux (PerkinElmer) multiplate reader.
[1] Heske CM, Davis MI, Baumgart JT, Wilson K, Gormally MV, Chen L, Zhang X, Ceribelli M, Duveau DY, Guha R, Ferrer M, Arnaldez FI, Ji J, Tran HL, Zhang Y, Mendoza A, Helman LJ, Thomas CJ. Matrix Screen Identifies Synergistic Combination of PARP Inhibitors and Nicotinamide Phosphoribosyltransferase (NAMPT) Inhibitors in Ewing Sarcoma. Clin Cancer Res. 2017 Dec 1;23(23):7301-7311. doi: 10.1158/1078-0432.CCR-17-1121. Epub 2017 Sep 12. PMID: 28899971; PMCID: PMC6636827.
Potency is the fitted concentration of half-maximal effect.

| SMILES | Potency | viability (% of DMSO) |
| --- | --- | --- |
| CCCCN1CCC(CNC(=O)c2c3n(c4ccccc24)CCCO3)CC1 | 3720 nM (active) | – |
| OCCCNc1cc(-c2ccnc(Nc3cccc(Cl)c3)n2)ccn1 | 46.9 nM (active) | – |
| Nc1ncnc2c1c(-c1cccc(OCc3ccccc3)c1)cn2C1CC(CN2CCCC2)C1 (stereo not given) | 1480 nM (active) | – |
| Clc1cccc(-c2nnnn2Cc2cccnc2)c1Cl | 3720 nM (active) | – |
| Cc1nc2ccc(CN(C)c3ccc(C(=O)N[C@@H](CCC(=O)O)C(=O)O)s3)cc2c(=O)[nH]1 | – | 119% |
| OCc1ccc(-c2ccc(-c3ccc(CO)s3)o2)s1 | 1870 nM (active) | – |
| Cc1c(CN2CCN(S(C)(=O)=O)CC2)sc2c(N3CCOCC3)nc(-c3cnc(N)nc3)nc12 | 132 nM (active) | – |
| COc1cc2c(cc1-c1c(C)noc1C)ncc1[nH]c(=O)n([C@H](C)c3ccccn3)c12 | 18700 nM (active) | – |
| O=C(C=Cc1c(C(=O)O)[nH]c2cc(Cl)cc(Cl)c12)Nc1ccccc1 | – | 187% |
| O=C(C=Cc1cccnc1)NCCCCC1CCN(C(=O)c2ccccc2)CC1 | 10.5 nM (active) | – |
| O=C(Nc1nc2cccc(-c3ccc(CN4CCS(=O)(=O)CC4)cc3)n2n1)C1CC1 | 9350 nM (active) | – |
| COc1ccc(F)c(F)c1C(=O)c1cnc(NC2CCN(S(C)(=O)=O)CC2)nc1N | 1660 nM (active) | – |
| NC(=O)c1c(OCc2c(F)cc(Br)cc2F)nsc1NC(=O)NCCCCN1CCCC1 | 8330 nM (active) | – |
| CCC[C@H](NC(=O)C(C#N)=Cc1cccc(Br)n1)c1ccccc1 | 526 nM (active) | – |
| Cc1cn2c(-c3cn[nH]c3)cnc2c(Nc2ccc(C(=O)N3CCNCC3)cc2F)n1 | 10500 nM (active) | – |
| CC(C)CC(=O)Nc1n[nH]c2c1CN(C(=O)C1CCN(C)CC1)C2(C)C | 1660 nM (active) | – |
| Cc1ccc(C(=O)Nc2cccc(C(F)(F)F)c2)cc1-c1ccc2nc(NCCN3CCOCC3)ncc2c1 | 935 nM (active) | – |
| CN[C@H]1CCc2cc(OC)c(OC)c(OC)c2-c2ccc(OC)c(=O)cc21 | 1 nM (active) | – |
| Cc1cnc(Nc2ccc(F)cc2Cl)nc1-c1c[nH]c(C(=O)N[C@H](CO)c2cccc(Cl)c2)c1 | 4690 nM (active) | – |
| CC(C)C[C@H](NC(=O)CNC(=O)c1cc(Cl)ccc1Cl)B(O)O | 41.8 nM (active) | – |

| SMILES | Potency | viability (% of DMSO) |
| --- | --- | --- |
| Nc1ncnc2c1c(-c1cnc3[nH]ccc3c1)nn2C1CCCC1 | 1180 nM (active) | – |
| CCn1cc(-c2ccnc3[nH]c(-c4cccc(CN(C)C)c4)cc23)c(-c2ccc(NC(=O)N(C)C)cc2)n1 | 187 nM (active) | – |
| C[C@@H](Oc1cc(-c2cnn(C3CCNCC3)c2)cnc1N)c1c(Cl)ccc(F)c1Cl | 3320 nM (active) | – |
| O=C(CCCCCCC(=O)Nc1ccc([C@H]2O[C@@H](CSc3nc(-c4ccccc4)c(-c4ccccc4)o3)C[C@@H](c3ccc(CO)cc3)O2)cc1)NO | 8330 nM (active) | – |
| Cc1ccc(-c2ncn(-c3ccc(Nc4nccc(-c5cccc(N6CCOCC6)c5)n4)cc3)n2)cn1 | 132 nM (active) | – |
| CNC(=O)c1c(F)cccc1Nc1nc(Nc2cc3c(cc2OC)CCN3C(=O)CN(C)C)nc2[nH]ccc12 | 105 nM (active) | – |
| COc1cc(C(=O)NS(=O)(=O)c2ccccc2C)ccc1Cc1cn(C)c2ccc(NC(=O)OC3CCCC3)cc12 | 14800 nM (active) | – |
| C#Cc1cccc(Nc2ncnc3cc(OC)c(OCCCCCCC(=O)NO)cc23)c1 | 148 nM (active) | – |
| c1cc(-c2cnn3cc(-c4ccc(OCCN5CCCCC5)cc4)cnc23)ccn1 | 2090 nM (active) | – |
| Cn1cc(-c2[nH]c3cc(NC(=O)[C@H](N)C4CCCCC4)cc4c3c2C=NNC4=O)cn1 | 6620 nM (active) | – |
| CC(C)(C)c1cc(NC(=O)Nc2ccc(-c3cn4c(n3)sc3cc(OCCN5CCOCC5)ccc34)cc2)no1 | – | 56.9% |
| CCN1CCN(Cc2ccc(-c3cc4c(N[C@H](C)c5ccccc5)ncnc4[nH]3)cc2)CC1 | – | 7.57% |
| Cn1cc(-c2ccncc2)c(-c2ccc(OCc3ccc4ccccc4n3)cc2)n1 | 10500 nM (active) | – |
| CC[C@@]1(O)C(=O)OCc2c1cc1n(c2=O)Cc2cc3cc(O)ccc3nc2-1 | 10.5 nM (active) | – |
| CC(=O)OCC(=O)[C@@]1(O)[C@H](C)C[C@H]2[C@@H]3C=C(C)C4=Cc5c(cnn5-c5ccccc5)C[C@]4(C)[C@@H]3[C@@H](O)C[C@@]21C | 7430 nM (active) | – |
| COc1cc(Nc2ncc(F)c(Nc3ccc4c(n3)N(COP(=O)(O)O)C(=O)C(C)(C)O4)n2)cc(OC)c1OC | 1870 nM (active) | – |
| COC(=O)C[C@](O)(CCCC(C)(C)O)C(=O)O[C@@H]1C(OC)=C[C@]23CCCN2CCc2cc4c(cc2[C@H]13)OCO4 | – | 127% |
| CCC(=C(c1ccccc1)c1ccc(OCCN(C)C)cc1)c1ccccc1 | 20900 nM (active) | – |
| Nc1nc(NCCNc2ncc(-n3ccnc3)c(-c3ccc(Cl)cc3Cl)n2)ccc1[N+](=O)[O-] | 5260 nM (active) | – |
| N#CCNC(=O)c1ccc(-c2ccnc(Nc3ccc(N4CCOCC4)cc3)n2)cc1 | 5260 nM (active) | – |
